This passage reports residual activity results from ChEMBL document CHEMBL2218924, “A broad activity screen in support of a chemogenomic map for kinase signalling research and drug discovery” (Biochem J, 2013).

As a reminder, the residual activity is the signal under treatment as a percentage of the control signal.

The target of test [1] is T1, Serine/threonine-protein kinase 17A (Homo sapiens) (UniProt Q9UEE5).
T1 sequence (whole entry): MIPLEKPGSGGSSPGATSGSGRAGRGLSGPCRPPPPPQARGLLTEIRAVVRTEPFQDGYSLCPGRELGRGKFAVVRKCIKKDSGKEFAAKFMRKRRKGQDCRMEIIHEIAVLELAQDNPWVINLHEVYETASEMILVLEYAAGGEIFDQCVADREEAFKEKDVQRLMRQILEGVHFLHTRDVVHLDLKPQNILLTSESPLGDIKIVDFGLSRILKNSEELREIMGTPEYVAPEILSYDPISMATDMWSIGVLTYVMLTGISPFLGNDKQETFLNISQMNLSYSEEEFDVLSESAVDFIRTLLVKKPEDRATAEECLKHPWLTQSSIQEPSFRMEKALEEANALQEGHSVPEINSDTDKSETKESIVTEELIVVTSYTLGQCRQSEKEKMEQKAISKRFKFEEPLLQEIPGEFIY
Conditions: at 10 µM.

Test [2] concerns the target T2, Dual specificity tyrosine-phosphorylation-regulated kinase 2 (Homo sapiens) (UniProt Q92630).
T2 sequence (whole entry): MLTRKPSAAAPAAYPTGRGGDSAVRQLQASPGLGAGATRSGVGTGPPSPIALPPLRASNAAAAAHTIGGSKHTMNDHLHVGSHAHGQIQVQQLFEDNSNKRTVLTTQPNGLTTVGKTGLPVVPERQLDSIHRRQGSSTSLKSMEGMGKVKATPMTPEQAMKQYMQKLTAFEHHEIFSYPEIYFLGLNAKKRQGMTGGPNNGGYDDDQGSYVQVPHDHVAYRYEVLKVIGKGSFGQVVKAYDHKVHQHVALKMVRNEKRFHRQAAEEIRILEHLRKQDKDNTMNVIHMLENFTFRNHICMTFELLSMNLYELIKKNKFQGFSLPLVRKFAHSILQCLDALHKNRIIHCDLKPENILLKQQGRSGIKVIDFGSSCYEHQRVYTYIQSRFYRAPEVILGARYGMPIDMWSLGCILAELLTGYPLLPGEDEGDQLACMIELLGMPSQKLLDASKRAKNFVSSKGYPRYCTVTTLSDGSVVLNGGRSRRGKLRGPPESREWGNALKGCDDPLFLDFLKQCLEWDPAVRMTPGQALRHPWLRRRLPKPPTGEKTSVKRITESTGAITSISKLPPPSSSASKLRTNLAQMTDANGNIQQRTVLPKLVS
Conditions: at 1 µM.

Test [3] addresses T2, Dual specificity tyrosine-phosphorylation-regulated kinase 2 (Homo sapiens). Conditions: at 10 µM.
In test [4] the target is T3, Ephrin type-A receptor 1 (Homo sapiens) (UniProt P21709).
T3 sequence (whole entry): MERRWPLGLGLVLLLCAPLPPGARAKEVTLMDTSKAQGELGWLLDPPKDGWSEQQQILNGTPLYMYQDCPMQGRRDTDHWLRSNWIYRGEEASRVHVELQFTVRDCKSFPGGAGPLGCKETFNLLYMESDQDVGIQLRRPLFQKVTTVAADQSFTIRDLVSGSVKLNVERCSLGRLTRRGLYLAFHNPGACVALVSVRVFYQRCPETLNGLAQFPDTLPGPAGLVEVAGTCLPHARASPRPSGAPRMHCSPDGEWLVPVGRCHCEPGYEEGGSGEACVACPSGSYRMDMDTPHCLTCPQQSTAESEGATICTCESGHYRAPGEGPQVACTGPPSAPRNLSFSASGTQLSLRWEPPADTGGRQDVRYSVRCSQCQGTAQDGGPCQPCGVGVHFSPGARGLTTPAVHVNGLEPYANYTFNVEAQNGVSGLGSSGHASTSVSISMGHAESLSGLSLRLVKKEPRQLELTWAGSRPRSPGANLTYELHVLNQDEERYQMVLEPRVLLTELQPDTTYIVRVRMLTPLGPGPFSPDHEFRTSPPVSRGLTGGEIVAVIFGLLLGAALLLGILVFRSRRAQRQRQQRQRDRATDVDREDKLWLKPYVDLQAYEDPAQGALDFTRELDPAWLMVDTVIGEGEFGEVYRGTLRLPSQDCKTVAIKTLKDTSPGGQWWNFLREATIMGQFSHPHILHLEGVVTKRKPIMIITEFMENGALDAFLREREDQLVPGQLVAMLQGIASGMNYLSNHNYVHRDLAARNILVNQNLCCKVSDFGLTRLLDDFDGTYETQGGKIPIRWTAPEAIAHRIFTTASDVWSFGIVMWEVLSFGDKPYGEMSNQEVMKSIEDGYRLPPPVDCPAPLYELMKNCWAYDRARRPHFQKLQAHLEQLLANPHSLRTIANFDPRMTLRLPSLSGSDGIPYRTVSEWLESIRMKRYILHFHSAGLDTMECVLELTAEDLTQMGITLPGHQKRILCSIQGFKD
Conditions: at 1 µM.

In test [5] the target is T3, Ephrin type-A receptor 1 (Homo sapiens). The conditions noted are these: at 10 µM.
Test [6] addresses Ephrin type-A receptor 2 (Homo sapiens) (UniProt P29317). Conditions: at 1 µM.
For test [7] the target is unchanged. Conditions: at 10 µM.
For test [8], the target named is T4, Ephrin type-A receptor 3 (Homo sapiens) (UniProt P29320).
T4 sequence (whole entry): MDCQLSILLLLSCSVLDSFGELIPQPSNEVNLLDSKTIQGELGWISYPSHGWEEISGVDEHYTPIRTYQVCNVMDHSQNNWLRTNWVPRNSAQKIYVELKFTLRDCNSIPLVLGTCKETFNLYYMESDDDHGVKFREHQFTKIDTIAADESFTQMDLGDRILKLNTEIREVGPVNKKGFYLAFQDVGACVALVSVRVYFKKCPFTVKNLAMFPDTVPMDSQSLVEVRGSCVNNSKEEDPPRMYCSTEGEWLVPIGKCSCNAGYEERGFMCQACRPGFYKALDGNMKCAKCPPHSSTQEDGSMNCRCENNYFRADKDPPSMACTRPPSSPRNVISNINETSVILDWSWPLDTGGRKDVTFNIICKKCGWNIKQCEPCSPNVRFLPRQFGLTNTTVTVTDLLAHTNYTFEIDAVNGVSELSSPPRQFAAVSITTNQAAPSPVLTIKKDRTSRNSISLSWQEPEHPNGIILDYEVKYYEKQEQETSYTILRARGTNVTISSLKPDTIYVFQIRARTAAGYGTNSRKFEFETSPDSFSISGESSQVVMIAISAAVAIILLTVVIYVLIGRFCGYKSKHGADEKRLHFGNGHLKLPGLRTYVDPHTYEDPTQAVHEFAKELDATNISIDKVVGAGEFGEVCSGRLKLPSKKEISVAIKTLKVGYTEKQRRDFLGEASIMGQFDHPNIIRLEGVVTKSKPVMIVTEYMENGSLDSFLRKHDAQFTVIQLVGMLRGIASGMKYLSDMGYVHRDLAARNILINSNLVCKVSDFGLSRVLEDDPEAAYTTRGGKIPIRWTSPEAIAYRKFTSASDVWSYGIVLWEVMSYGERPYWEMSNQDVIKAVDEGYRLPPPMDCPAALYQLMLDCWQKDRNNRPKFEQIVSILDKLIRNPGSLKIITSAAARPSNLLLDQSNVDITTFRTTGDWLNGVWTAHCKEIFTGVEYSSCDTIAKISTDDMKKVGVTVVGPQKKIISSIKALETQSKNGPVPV
The conditions noted are these: at 1 µM.

Test [9] concerns the target T4, Ephrin type-A receptor 3 (Homo sapiens). The conditions noted are these: at 10 µM.
Test [10] has as its target Ephrin type-A receptor 5 (Homo sapiens) (UniProt P54756). The conditions noted are these: at 1 µM.
The target is the same in test [11]. The conditions noted are these: at 10 µM.
The target in test [12] is Ephrin type-A receptor 7 (Homo sapiens) (UniProt Q15375). Conditions: at 1 µM.
Sequence of Ephrin type-A receptor 7 (Homo sapiens) (Q15375 28-998 limits assumed): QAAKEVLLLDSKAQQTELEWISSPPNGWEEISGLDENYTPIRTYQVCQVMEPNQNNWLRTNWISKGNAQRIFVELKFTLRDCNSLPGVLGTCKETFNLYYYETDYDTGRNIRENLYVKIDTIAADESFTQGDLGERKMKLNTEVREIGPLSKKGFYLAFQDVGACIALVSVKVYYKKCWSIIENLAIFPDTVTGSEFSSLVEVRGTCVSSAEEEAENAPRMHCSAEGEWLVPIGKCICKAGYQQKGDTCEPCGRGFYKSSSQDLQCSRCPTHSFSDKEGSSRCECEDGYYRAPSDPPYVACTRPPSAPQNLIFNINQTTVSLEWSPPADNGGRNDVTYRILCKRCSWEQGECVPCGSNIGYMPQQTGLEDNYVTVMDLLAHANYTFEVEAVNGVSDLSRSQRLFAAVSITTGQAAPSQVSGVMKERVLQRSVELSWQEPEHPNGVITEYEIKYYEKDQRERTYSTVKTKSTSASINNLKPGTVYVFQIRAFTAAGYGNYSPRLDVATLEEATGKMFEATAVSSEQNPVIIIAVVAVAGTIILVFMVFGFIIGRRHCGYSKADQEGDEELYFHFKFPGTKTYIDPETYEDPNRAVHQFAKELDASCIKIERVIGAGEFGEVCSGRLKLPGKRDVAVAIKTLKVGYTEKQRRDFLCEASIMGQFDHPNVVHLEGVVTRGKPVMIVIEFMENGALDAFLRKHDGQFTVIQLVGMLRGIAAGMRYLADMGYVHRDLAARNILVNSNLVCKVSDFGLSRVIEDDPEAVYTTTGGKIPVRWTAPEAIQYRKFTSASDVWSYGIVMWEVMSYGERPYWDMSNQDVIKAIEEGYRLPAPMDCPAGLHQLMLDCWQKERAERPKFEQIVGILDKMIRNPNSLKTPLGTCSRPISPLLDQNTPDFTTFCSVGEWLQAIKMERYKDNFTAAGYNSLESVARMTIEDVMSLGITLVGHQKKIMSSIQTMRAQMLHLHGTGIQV
For test [13] the target is unchanged. The conditions noted are these: at 10 µM.
Test [14] has as its target T5, Ephrin type-A receptor 8 (Homo sapiens) (UniProt P29322).
T5 sequence (whole entry): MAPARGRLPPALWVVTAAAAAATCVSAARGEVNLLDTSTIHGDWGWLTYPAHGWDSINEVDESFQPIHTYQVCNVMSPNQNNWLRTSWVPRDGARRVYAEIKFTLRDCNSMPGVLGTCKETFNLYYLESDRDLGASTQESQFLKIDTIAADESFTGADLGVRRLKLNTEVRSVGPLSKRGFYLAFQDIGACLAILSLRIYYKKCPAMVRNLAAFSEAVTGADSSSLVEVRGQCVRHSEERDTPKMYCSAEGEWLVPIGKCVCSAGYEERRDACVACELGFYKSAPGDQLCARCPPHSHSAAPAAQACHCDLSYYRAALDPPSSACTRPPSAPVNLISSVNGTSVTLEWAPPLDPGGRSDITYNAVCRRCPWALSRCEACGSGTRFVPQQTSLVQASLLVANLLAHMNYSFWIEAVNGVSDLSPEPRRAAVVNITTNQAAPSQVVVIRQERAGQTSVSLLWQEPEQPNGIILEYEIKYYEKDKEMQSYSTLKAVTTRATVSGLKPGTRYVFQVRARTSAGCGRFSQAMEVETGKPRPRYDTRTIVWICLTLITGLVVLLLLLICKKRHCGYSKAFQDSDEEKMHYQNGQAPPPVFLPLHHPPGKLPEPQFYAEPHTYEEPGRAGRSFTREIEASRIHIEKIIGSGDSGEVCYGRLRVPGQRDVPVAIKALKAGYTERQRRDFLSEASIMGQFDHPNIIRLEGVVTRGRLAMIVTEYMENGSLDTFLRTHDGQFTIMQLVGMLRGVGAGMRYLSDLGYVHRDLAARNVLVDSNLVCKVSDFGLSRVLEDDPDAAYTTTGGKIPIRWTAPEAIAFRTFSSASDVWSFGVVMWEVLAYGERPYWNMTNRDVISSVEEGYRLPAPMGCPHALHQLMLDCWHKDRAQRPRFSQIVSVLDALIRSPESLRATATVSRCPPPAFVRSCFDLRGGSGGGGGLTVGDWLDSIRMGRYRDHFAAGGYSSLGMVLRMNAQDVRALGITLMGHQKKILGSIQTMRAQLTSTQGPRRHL
The conditions noted are these: at 1 µM.

The target of test [15] is T5, Ephrin type-A receptor 8 (Homo sapiens). Conditions: at 10 µM.
For test [16], the target named is T6, Ephrin type-B receptor 1 (Homo sapiens) (UniProt P54762).
T6 sequence (whole entry): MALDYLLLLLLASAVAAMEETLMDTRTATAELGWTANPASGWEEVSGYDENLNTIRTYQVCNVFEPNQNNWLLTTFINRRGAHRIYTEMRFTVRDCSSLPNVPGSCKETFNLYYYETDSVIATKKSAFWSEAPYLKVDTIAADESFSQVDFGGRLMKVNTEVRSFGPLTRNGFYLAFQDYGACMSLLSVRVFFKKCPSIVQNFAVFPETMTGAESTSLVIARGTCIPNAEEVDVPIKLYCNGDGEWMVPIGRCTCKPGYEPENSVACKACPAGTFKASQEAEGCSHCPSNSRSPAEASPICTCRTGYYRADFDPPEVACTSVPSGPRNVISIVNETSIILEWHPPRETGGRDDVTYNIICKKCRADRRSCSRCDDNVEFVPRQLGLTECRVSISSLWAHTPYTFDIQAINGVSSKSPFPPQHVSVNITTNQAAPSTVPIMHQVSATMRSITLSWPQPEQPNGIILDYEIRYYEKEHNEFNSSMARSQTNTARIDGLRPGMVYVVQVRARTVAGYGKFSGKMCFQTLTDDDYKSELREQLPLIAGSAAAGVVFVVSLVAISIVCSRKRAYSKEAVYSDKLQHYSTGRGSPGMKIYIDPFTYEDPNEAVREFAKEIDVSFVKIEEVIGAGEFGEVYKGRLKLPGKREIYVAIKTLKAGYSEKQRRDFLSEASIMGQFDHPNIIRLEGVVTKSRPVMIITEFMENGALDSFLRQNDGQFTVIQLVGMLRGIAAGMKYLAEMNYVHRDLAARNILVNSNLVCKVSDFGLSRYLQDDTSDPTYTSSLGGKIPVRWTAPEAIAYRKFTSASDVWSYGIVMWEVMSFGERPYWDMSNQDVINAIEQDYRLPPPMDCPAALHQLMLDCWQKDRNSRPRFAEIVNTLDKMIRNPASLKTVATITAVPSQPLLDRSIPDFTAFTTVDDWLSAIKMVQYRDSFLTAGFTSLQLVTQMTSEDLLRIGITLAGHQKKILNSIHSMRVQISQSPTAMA
The conditions noted are these: at 1 µM.

Test [17] deals with Ephrin type-A receptor 4 (Homo sapiens) (UniProt P54764). Conditions: at 1 µM.
Sequence of Ephrin type-A receptor 4 (Homo sapiens) (P54764 whole entry): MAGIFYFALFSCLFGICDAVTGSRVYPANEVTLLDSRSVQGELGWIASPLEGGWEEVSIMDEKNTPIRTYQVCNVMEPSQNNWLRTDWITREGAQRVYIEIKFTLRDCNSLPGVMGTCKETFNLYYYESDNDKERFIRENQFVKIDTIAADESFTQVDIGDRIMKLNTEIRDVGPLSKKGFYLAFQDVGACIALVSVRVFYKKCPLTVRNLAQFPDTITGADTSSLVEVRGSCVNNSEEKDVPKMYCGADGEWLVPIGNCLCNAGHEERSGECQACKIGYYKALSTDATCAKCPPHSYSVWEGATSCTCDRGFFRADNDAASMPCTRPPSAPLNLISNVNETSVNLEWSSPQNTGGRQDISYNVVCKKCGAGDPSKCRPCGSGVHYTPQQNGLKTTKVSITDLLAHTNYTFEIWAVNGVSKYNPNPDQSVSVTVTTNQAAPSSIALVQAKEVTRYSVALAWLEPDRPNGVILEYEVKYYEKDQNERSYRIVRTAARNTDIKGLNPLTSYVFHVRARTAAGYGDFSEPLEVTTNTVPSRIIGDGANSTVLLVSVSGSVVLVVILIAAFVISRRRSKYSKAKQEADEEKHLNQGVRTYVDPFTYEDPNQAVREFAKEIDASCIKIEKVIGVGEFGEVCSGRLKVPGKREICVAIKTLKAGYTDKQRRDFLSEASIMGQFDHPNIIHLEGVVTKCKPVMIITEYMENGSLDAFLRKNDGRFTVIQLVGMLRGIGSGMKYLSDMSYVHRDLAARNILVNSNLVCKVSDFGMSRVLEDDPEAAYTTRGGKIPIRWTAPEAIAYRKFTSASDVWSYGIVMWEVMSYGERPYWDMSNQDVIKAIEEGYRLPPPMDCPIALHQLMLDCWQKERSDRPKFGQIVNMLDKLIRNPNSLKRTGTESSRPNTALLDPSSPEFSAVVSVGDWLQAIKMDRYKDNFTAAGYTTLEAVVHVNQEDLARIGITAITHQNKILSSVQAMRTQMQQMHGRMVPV
Test [18] has the same target. Conditions: at 10 µM.

Sequence of Ephrin type-A receptor 2 (Homo sapiens) (P29317 whole entry): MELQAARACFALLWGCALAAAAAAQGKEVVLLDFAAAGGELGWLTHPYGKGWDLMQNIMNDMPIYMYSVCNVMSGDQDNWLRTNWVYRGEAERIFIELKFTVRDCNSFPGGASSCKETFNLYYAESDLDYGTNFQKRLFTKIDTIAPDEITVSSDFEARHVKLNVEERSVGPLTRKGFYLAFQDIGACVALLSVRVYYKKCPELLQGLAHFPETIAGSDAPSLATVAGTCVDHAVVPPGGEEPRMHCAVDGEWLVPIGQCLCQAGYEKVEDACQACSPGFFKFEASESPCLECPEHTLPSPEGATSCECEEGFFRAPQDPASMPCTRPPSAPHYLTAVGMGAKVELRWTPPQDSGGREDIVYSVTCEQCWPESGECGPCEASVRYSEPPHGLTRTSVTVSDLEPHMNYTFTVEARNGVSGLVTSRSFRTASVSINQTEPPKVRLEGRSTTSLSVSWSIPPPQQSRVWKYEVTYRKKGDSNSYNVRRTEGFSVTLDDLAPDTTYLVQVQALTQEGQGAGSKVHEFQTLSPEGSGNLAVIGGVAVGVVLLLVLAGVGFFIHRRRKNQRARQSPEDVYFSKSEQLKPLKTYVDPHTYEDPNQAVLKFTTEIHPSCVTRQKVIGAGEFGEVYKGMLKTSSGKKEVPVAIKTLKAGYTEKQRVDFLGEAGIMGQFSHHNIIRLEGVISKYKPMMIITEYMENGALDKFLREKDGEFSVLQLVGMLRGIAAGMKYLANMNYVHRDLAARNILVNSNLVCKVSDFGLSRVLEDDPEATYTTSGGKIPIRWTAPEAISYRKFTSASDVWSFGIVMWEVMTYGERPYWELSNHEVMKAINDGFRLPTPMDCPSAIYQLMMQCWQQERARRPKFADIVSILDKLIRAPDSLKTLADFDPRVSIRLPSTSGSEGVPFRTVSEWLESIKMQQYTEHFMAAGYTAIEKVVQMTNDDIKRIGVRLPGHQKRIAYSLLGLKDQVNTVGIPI
Sequence of Ephrin type-A receptor 5 (Homo sapiens) (P54756 whole entry): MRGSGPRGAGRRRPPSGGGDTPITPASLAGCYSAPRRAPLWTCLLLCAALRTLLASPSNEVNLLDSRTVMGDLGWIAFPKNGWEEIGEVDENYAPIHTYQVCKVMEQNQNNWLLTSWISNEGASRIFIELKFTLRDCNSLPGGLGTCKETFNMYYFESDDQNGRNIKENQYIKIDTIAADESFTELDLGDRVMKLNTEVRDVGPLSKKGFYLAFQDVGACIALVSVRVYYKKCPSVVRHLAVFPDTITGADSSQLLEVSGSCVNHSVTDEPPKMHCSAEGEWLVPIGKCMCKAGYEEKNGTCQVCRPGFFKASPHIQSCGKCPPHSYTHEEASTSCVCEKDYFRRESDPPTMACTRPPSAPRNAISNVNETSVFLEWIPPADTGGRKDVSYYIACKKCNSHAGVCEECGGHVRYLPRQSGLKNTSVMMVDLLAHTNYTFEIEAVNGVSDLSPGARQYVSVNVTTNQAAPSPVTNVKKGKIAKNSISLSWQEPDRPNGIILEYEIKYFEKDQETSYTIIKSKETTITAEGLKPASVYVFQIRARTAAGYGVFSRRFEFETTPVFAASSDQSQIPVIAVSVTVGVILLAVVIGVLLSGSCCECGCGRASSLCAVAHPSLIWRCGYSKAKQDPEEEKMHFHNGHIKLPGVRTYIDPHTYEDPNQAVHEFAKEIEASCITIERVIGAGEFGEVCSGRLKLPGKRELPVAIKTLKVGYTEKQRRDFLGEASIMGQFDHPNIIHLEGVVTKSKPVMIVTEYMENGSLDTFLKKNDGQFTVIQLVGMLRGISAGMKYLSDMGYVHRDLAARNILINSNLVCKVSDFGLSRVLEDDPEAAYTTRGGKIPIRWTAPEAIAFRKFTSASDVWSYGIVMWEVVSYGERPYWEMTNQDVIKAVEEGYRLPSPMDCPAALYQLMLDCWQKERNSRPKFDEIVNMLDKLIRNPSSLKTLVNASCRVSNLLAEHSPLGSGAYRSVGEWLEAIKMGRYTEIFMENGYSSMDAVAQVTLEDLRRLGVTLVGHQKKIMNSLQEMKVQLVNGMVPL

As for `Cn1nc2c3c(cccc31)C(=O)c1ccccc1-2`, the residual activity was 20% in test [1]; 91% in test [2]; 75% in test [3]; 88% in test [4]; 68% in [5]; 92% in [6]. Also, the residual activity in test [7] turned out to be 97%; in test [8], 88%; in [9] it was 73%; in test [10] it was 110%; in test [11] it was 99%; in [12], 95%. Further, the residual activity in test [13] stood at 88%; in test [14] it was 94%; in [15] it was 81%; in [16], 94%.

In the case of `O=C1Nc2ccc(Br)cc2/C1=C\c1cc2c([nH]1)CCCC2`, the residual activity amounted to 40% in [1]; 97% in [2]; 99% in [3]; 105% in test [5]; 112% in [6]; 97% in [7]. In addition, the residual activity in test [8] was determined as 108%; in [17], 106%; in [18], 103%; in [10], 110%; in test [15], 101%; in [16] it was 101%.

Turning to `CCN(CC)C(=O)c1ccc(Nc2nc(OCC3CCCCC3)c3nc[nH]c3n2)cc1`, the residual activity in test [1] amounted to 4%; in test [4], 60%; in test [5] it was 8%; in test [6] it was 77%; in test [7] it was 42%; in test [9], 60%. In addition, the residual activity in [18] came out at 73%; in test [12] it was 71%; in test [13] it was 7%; in [14], 97%; in test [15] it was 64%; in test [16] it was 68%.
